FAS TE block: FAS thioesterase domain inhibitors, primary screen, biochemical, fluorescence intensity, uHTS | inhibition, % at 15 µM | AID 602261, 2012 | hit rate 0.67% among 360,000 | recombinant FAS-TE, OMFH fluorogenic substrate, fluorescence endpoint | Fatty acid synthase (Homo sapiens), P49327;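 active = compounds whose normalised, plate-corrected inhibition of enzyme fluorescence in the single-dose primary screen is 50% or more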
NadD block: inhibitors of S. aureus NadD, primary screen, biochemical, colorimetric, uHTS; inhibition, % at 20 µM; Nicotinate-nucleotide adenylyltransferase NadD (Staphylococcus aureus N315); hit rate 0.78% among 360,000; purified NadD enzyme, colorimetric absorbance read-out; in the data active = inhibition above about 26%
Mot1-301 SUMO: yeast Mot1-301 growth rescue at high temperature, primary screen, SUMOylation pathway inhibitor project, S. cerevisiae, ATP luminescence, 38.5C | growth rescue, % at 18.8 µM | S. cerevisiae Mot1-301 growth rescue; percent above DMSO median, 100 means doubled | hit rate 1% among 320,000;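 active = every valid replicate shows activation above 250% relative to neutral control wells; inactive = the rest, any valid replicate at or below 250%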
ATG4B inh: ATG4B protease inhibitors, primary screen, biochemical, fluorescence, uHTS; ATG4B cleavage of LC3-PLA2, NBD-HPC fluorescence, 1 h; inhibition, % at 8.33 µM; Cysteine protease ATG4B (Homo sapiens), Q9Y4P1; hit rate 0.51% among 340,000; in the data active = inhibition above about 40%
Calb FLC: C. albicans growth inhibition with fluconazole, primary screen, CaCi-2 strain, Alamar Blue fluorescence; growth inhibition, % (test concentration not listed); C. albicans CaCi-2 (fluconazole-resistant clinical isolate) + fluconazole, 48 h; hit rate 0.57% among 300,000;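 active = growth inhibition above about 58% in most replicates, limit read from the data, passing the limit was not always enough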;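 also: all wells also contain fluconazole at 8 µg/ml as a sub-toxic cotreatment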
ATG4B confirm: ATG4B protease inhibitors, retest, confirmation, biochemical, fluorescence, single concentration. shares compounds with ATG4B inh. ATG4B protease fluorescent substrate cleavage assay. inhibition, % at 8.33 µM. hit rate 92% among 320. AID 504757, 2011; in the data active = inhibition above about 39%
PLA2 ctr: PLA2 enzyme inhibition, counter-screen for ATG4B inhibitor project, biochemical, single concentration, uHTS hits; shares compounds with ATG4B inh; purified PLA2, NBD-C6-HPC fluorescence, 45 min; inhibition, % at 8.33 µM; hit rate 66% among 1,600; in the data active = inhibition above about 50%
FAS-TE conf: FAS thioesterase domain inhibitors, confirmation, biochemical, fluorescence intensity, single concentration; shares compounds with FAS TE block; recombinant FAS-TE, OMFH fluorogenic substrate; inhibition, % at 15 µM; hit rate 45% among 2,300; AID 624325, 2012;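 active = compounds inhibiting the enzyme by at least 50% at 15 µM in any one of the replicates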
Each line names hits and unclear results; the compound was inactive in the other large screens (follow-up assays come after a bar, where shown). A selection: hits, their analogues and other compounds. The true share with any hit is near 3.1%.

O=c1c2ccccc2nc(/C=C/c2ccccc2O)n1-c1ccccc1O	none (no result: ATG4B inh)
O=C1C(=O)c2ccccc2-c2ccccc21	ATG4B inh 85 (no result: Calb FLC) | ATG4B confirm inactive | PLA2 ctr inactive
CCN(CCCl)c1cc(CN(C)C)cc(NC(=O)c2ccc(C(=O)Nc3cc(CN(C)C)cc(N(CC)CCCl)c3)cc2)c1	FAS TE block 51 (no result: Mot1-301 SUMO, Calb FLC) | FAS-TE conf inactive
O=c1[nH]c2ccccc2n1C1CCN(C(c2cccc3ccccc23)c2nnnn2-c2ccc3c(c2)OCCO3)CC1 (configuration not stated)	FAS TE block 72 (no result: Mot1-301 SUMO, ATG4B inh, Calb FLC) | FAS-TE conf inactive
CCOC(=O)[C@]12Cc3cc(OC)ccc3[C@H]1N(C)C(=O)c1cc(OC)ccc12	none (no result: Mot1-301 SUMO, ATG4B inh, Calb FLC)
CCOC(=O)[C@]12Cc3cc(C)ccc3[C@H]1N(C1CCCCC1)C(=O)c1ccccc12	FAS TE block 82 (no result: Mot1-301 SUMO, ATG4B inh, Calb FLC) | FAS-TE conf 33
N[C@H](CO)Cc1ccccc1	none (no result: Mot1-301 SUMO, Calb FLC)
NC(N)=N/N=C/c1ccc(N(c2ccccc2)c2ccccc2)cc1	ATG4B inh 53, Calb FLC 94 | PLA2 ctr 66
c1cc2c(cc1N1CCOCC1)CNCc1cnnn1-2	none (no result: Mot1-301 SUMO, ATG4B inh, Calb FLC)
CCOC(=O)[C@]12Cc3cc(Cl)ccc3[C@H]1N(C)C(=O)c1cc(OC)ccc12	none (no result: Mot1-301 SUMO, ATG4B inh, Calb FLC)
O=C(/C=C/c1ccc(Cl)cc1)NC(=S)N1C[C@H]2C[C@H](C1)c1cccc(=O)n1C2	none
Oc1ccccc1Cl	none (no result: Mot1-301 SUMO, Calb FLC)
CC(=O)OC1=CC[C@H]2[C@@H]3CC[C@H]4C[C@H](OC(C)=O)[C@@H](OC(C)=O)C[C@]4(C)[C@H]3CC[C@]12C	none (no result: Calb FLC)
Cc1ccc2c(C)cccc2c1	none (no result: Mot1-301 SUMO, Calb FLC)
O=C(C1CC(c2ccc(F)cc2)=NO1)N1CCC2(CC1)OCCO2 (configuration not stated)	none
COP(=O)(OC)C(NC(C)=O)C(Cl)(Cl)Cl (configuration not stated)	none (no result: Mot1-301 SUMO)
CCOC(=O)[C@]12Cc3cc(Cl)ccc3[C@H]1N(C1CCCCC1)C(=O)c1cc(OC)ccc12	FAS TE block 84 (no result: Mot1-301 SUMO, ATG4B inh, Calb FLC) | FAS-TE conf 39
CCOC(=O)[C@]12Cc3ccccc3[C@H]1N(C(C)C)C(=O)c1ccccc12	none (no result: Mot1-301 SUMO, ATG4B inh, Calb FLC)
COC(=O)C1C(O)CC2CCC1N2C (configuration not stated)	none (no result: Mot1-301 SUMO, Calb FLC)
CCCCn1c(O)c(/C(CC)=N/N2CCCCC2c2cccnc2)c(=O)[nH]c1=S (configuration not stated)	none
Clc1ccc(C(c2ccc(Cl)cc2)n2cc[n+](CC(OCc3ccc(Cl)cc3Cl)c3ccc(Cl)cc3Cl)c2)cc1 (configuration not stated)	NadD block 80, ATG4B inh 45 (no result: Calb FLC) | PLA2 ctr 90
CC(C)c1ccc(C(c2c(O)c3ccccc3oc2=O)c2c(O)c3ccccc3oc2=O)cc1	none (no result: Mot1-301 SUMO, ATG4B inh, Calb FLC)
CCOC(=O)[C@]12Cc3ccc(C)cc3[C@H]1N(C1CCCCC1)C(=O)c1ccccc12	FAS TE block 80 (no result: Mot1-301 SUMO, ATG4B inh, Calb FLC) | FAS-TE conf 24
CCOC(=O)[C@]12Cc3cc(C)ccc3[C@H]1N(Cc1ccccc1)C(=O)c1cc(OC)ccc12	none (no result: Mot1-301 SUMO, ATG4B inh, Calb FLC)
Cc1nc2c(=O)n(C)c(=O)nc-2n(C)n1	ATG4B inh 82 | ATG4B confirm inactive | PLA2 ctr inactive
O=c1c2ccccc2nc(/C=C/c2ccccc2F)n1-c1ccccc1O	ATG4B inh 62 | PLA2 ctr 70
O=[N+]([O-])c1cccc(CN2CC=C(c3ccc(F)cc3)CC2)c1	FAS TE block 57 | FAS-TE conf 53
CSc1ccccc1NP1(=O)OCC(C)([N+](=O)[O-])CO1 (configuration not stated)	none (no result: Mot1-301 SUMO, Calb FLC)
Oc1ccc(O)c2c1C1(Cl)C(Cl)=C(Cl)C2(Cl)C1(Cl)Cl	FAS TE block 51 (no result: Mot1-301 SUMO, Calb FLC) | FAS-TE conf 50
C/C(=N\N1CCCCC1c1cccnc1)c1c(O)n(C2CCCCC2)c(=S)[nH]c1=O (configuration not stated)	FAS TE block 70, ATG4B inh 43 | PLA2 ctr inactive | FAS-TE conf inactive
O=c1[nH]c2ccccc2n1C1CCN(C(CCc2ccccc2)c2nnnn2C2CCCCC2)CC1 (configuration not stated)	FAS TE block 55 (no result: Mot1-301 SUMO, ATG4B inh, Calb FLC) | FAS-TE conf inactive
C1CN(P2(N3CC3)=NP(N3CC3)(N3CC3)=NP(N3CC3)(N3CC3)=N2)CCO1 (configuration not stated)	none (no result: Mot1-301 SUMO, ATG4B inh, Calb FLC)
O=C(C1CC(c2ccc(Cl)c(Cl)c2)=NO1)N1CCC2(CC1)OCCO2 (configuration not stated)	FAS TE block 57 | FAS-TE conf 66
CSCCC(c1nnnn1C1CCCCC1)N1CCC(n2c(=O)[nH]c3ccccc32)CC1 (configuration not stated)	none (no result: Mot1-301 SUMO, ATG4B inh, Calb FLC)
CCOC(=O)[C@]12Cc3c(cc(OC)c(OC)c3OC)[C@H]1N(C1CCCCC1)C(=O)c1ccccc12	FAS TE block 81 (no result: Mot1-301 SUMO, ATG4B inh, Calb FLC) | FAS-TE conf 62
O=c1[nH]c2ccccc2n1C1CCN(C(c2cc3ccccc3o2)c2nnnn2-c2ccc3c(c2)OCCO3)CC1 (configuration not stated)	FAS TE block 66 (no result: Mot1-301 SUMO, ATG4B inh, Calb FLC) | FAS-TE conf inactive
O=C1NCN(c2ccccc2)C12CCN(C(c1cccc3ccccc13)c1nnnn1C1CCCC1)CC2 (configuration not stated)	FAS TE block 77 (no result: Mot1-301 SUMO, ATG4B inh, Calb FLC) | FAS-TE conf inactive
O=c1oc2ccccc2c(O)c1C(c1ccc([N+](=O)[O-])cc1)c1c(O)c2ccccc2oc1=O	FAS TE block 76 (no result: Mot1-301 SUMO) | FAS-TE conf 82
Oc1c(Br)c(Br)c(Br)c(Br)c1Br	FAS TE block 60, ATG4B inh 60 (no result: Calb FLC) | PLA2 ctr 62 | FAS-TE conf 72
CCOC(=O)[C@]12Cc3ccc(C)cc3[C@H]1N(C1CCCCC1)C(=O)c1cc(OC)ccc12	FAS TE block 77 (no result: Mot1-301 SUMO, ATG4B inh, Calb FLC) | FAS-TE conf 28
CCCCCN1C(=O)c2cc(OC)ccc2[C@@]2(C(=O)OCC)Cc3cc(OC)ccc3[C@@H]12	FAS TE block 52 (no result: Mot1-301 SUMO, ATG4B inh, Calb FLC) | FAS-TE conf inactive

From PubChem BioAssay
